High-throughput results (PubChem BioAssay)
D3 antag = D3 dopamine receptor (human) antagonism; D3R cells, DiscoveRx beta-arrestin luminescence, antagonist mode; stronger effect = lower value; P35462; AID 652054; 360,000 tested, 2.5% active; max response, negative = inhibition, %; in the data active = max response below about -50%; inconclusive = no clear call, values can overlap the other calls
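Cells expressing the human receptor were seeded at 1500 cells/well, incubated overnight at 37 degrees C in 5% CO2, then exposed to library compounds with dopamine controls for 90 minutes at 37 degrees C before luminescent detection.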
B2AR arrestin = beta2AR (human) beta-arrestin recruitment activity; 330,000 tested, 0.02% active; P07550; beta-arrestin recruitment to beta2AR, cell-based reporter; Potency, µM (titrated, usually from 46.1 µM), actives largely listed as activators; active = well fitted activation curve with a large enough effect; inconclusive = small, poorly fitted or top-dose-only effect; also: nearly all actives have a fitted effect of over 65% in size
Target sequence (P07550 whole entry, looked up): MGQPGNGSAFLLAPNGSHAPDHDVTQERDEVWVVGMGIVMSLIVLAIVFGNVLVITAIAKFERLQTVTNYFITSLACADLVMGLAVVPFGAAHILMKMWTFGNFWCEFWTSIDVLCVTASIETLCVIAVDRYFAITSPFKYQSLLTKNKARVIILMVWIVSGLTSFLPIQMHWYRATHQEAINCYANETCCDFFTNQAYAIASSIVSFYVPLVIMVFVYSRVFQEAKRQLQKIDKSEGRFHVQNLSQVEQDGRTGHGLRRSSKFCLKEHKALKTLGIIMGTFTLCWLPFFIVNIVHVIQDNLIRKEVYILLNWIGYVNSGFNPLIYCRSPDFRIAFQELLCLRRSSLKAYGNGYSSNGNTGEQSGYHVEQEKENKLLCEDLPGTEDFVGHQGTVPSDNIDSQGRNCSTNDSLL
DRD3 agonist = agonists of human D3 dopamine receptor | P35462 | D3R DiscoveRx beta-arrestin cells, luminescence, 90 min | max activation, % | 410,000 tested, 0.58% active | AID 652048; in the data active = max activation above about 30%
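Agonist-mode cell screen: cells plated at 1500/well and incubated overnight at 37 °C, then exposed to library compounds for 90 min at 37 °C. Detection reagent was added for 30–60 min at room temperature, and luminescence was read.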
Giardia kill = kills Giardia lamblia. Giardia lamblia trophozoite viability. activity change, % at 7.66 µM, hits read low. 340,000 tested, 0.15% active. AID 540267; in the data active = activity change below about -80%; inconclusive = between about -30% and that limit;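 also: parasites exposed to compound for two days anaerobically before the ATP read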
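Trophozoite viability was measured as ATP-dependent luminescence, read 15-30 min after reagent addition. Before that, parasites at 100 cells/well were exposed to compounds for 48 h, anaerobically, at 37 deg C.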
A number is an active result; n = inactive; u = inconclusive; x = no result given; ! = not confirmed by another sample. An excerpt weighted towards active compounds, which were near 2.8% of everything screened.

SMILES	D3 antag	B2AR arrestin	DRD3 agonist	Giardia kill
CCOc1ccc(OCC)c(NS(=O)(=O)c2c(C)[nH]c(=O)[nH]c2=O)c1	x	x	n	x
Cc1cc(C)c(C)c(OCCCCN(C)Cc2ccccc2)c1	-71.2	n	n	n
COC(=O)[C@H](C(C)C)N(Cc1ccccc1)S(=O)(=O)CCN1CCCC1	-59	n	n	n
O=c1[nH]c(=S)[nH]c2c1[C@H](C1CC1)O[C@H](CCc1ccccc1)C2	-84	x	n	x
O=C(Cc1c(Sc2ccccc2)c2ccccc2n1Cc1ccccc1)NCCO	-73.0	n	n	n
CC1(C)C=Cc2cc3ccc(=O)oc3cc2O1	n	n	n	n
CCN1CCN(c2ccc(S(=O)(=O)N3CCCCC3)cc2NC(=O)c2ccc([N+](=O)[O-])o2)CC1	n	n	n	u
CCOC(=O)c1ccc(NC(=O)c2nc[nH]c2C(=O)NC)cc1	n	n	49	n
CC(=O)N1CCN(Cc2nc3scc(-c4ccccc4)c3c(=O)[nH]2)CC1	n	n	n	n
O=C(CN1CCC(n2nnc3cc(F)ccc32)CC1)NC1CC1	-56.7	n	n	n
CCN(Cc1ccc2c(c1)OCO2)C(=O)CSc1nc(C)nc2sc(C)c(C)c12	n	n	40.2	n
C/C(=N/NC(=O)c1cc2ccccc2cc1O)C1C(=O)c2ccccc2C1=O	-56	n	n	n
CCc1cc(C(=O)N2CCOCC2)c(NC2=NS(=O)(=O)c3ccccc32)s1	-69	n	n	n
CCN(C(=O)COC(=O)c1cnccn1)c1cccc2ccccc12	n	n	n	n
Cc1ccc(Sc2ccc(N3CCC(C(=O)Nc4ccc(C)c(F)c4)CC3)nn2)cc1	x	x	n	x
O=C(Cn1cncn1)N/N=C/c1cc([N+](=O)[O-])ccc1O	u	n	n	n
COCCn1c(-c2ccc(OC)cc2)cnc1SCC(=O)Nc1cc(C)on1	-70	n	n	n
C[C@H](NC(=O)[C@H](Cc1ccccc1)n1c(=O)[nH]c2ccccc2c1=O)C(=O)N1CCC(C(=O)O)CC1	n	n	36.4	n
COc1ccc2ccc(OC)c(/C=N/NC(=O)c3cc4ccccc4o3)c2c1	-87.5	x	n	x
Cc1cccc(NC(=O)Cn2cc(S(=O)(=O)N3CCCC3)c(S(=O)(=O)N3CCCC3)c2)c1C	x	x	n	x
COC(=O)c1cccc(S(=O)(=O)N2CCCCC2)c1	u	n	n	n
COc1ccccc1CNC(=O)C1(c2cccs2)CCOCC1	x	x	n	x
CCC(=O)OCCNc1cc(Sc2nccn2C)c2nonc2c1[N+](=O)[O-]	-101.5	n	n	n
CCOCCc1nnc(NC(=O)Cc2ccccc2)s1	n	n	n	n
CC(=NNC(=O)c1ccncc1)c1ccccc1Cl	n	x	n	n
SMILES	D3 antag	B2AR arrestin	DRD3 agonist	Giardia kill
Cc1ccc(C(=O)N/C(=C\c2ccc(Cl)cc2)C(=O)NC2CCCCC2)cc1	x	x	n	x
Cc1ccc(C(NC(=O)/C=C\c2ccc3c(c2)OCO3)C(=O)Nc2ccc3c(c2)OCO3)cc1 (stereo unspecified)	-88	n	n	n
O=C(CSc1nc2c(sc3ccccc32)c(=O)n1CCCN1CCCC1)NCC1CCCO1 (stereo unspecified)	-56.9	n	n	n
CCN1\C(=C/C=C/C=C/c2sc3ccccc3[n+]2CC)Sc2ccccc21	x	x	n	x
C=CS(=O)(=O)O	x	x	n	x
CCCc1nc2ccccc2c(C(=O)OCC(=O)Nc2cccc(S(=O)(=O)N3CCOCC3)c2)c1CC	n	n	n	n
CCN1CCC[C@H]1CNC(=O)c1cc(S(N)(=O)=O)ccc1OC	x	n	x	x
COc1ccc(N2CCN(CCNC(=O)Nc3ccc([N+](=O)[O-])cc3OC)CC2)cc1	n	n	n	n
COc1ccc(CC(=O)Nc2ncc([N+](=O)[O-])s2)cc1OC	u	n	n	-89
CN1CCc2cccc3c2[C@@H]1Cc1ccc(O)c(O)c1-3	n	n	44	n
COc1ccc(S(=O)(=O)N(CC(=O)Nc2ccc(OC)cc2OC)c2ccc(Cl)cc2)cc1	x	x	n	x
Cc1ccc([N+](=O)[O-])cc1NC(=O)CN1CCC(C)CC1	-84	n	n	n
CCN(CC)c1ccc(C2NC(=O)c3ccccc3N2)cc1 (stereo unspecified)	n	x	n	-86
CC(C)c1ccc(OCC(O)CN2CCN(c3ccccc3)CC2)cc1 (stereo unspecified)	u	n	45	n
c1ccc(COc2cccc(CN3CCCCC3)c2)cc1	u	n	n	n
Clc1ccc(Cl)c(OCCN2CCCC2)c1	-74.8	n	n	u
CC(C)(C)c1cc(C(=O)N/N=C/c2cc3c(cc2Br)OCO3)n[nH]1	-88	n	n	n
Cc1ccc(NC(=O)C(Cc2c[nH]c3ccccc23)NC(=O)OCC(C)C)cc1 (stereo unspecified)	x	x	n	x
Cc1ccc2c(CC(=O)Nc3nnc(C(C)C)s3)coc2c1C	x	x	n	x
COc1ccc(/C=C\c2onc(C)c2S(=O)(=O)N2CCC(C(=O)Nc3ccccc3OC)CC2)cc1	x	x	n	x
Cc1ccc2[nH]c(=O)c(CN(CCCO)Cc3nnnn3Cc3ccccc3)cc2c1	x	x	x	n
COc1cccc2cc(-c3nc(-c4ccccc4)c(C)s3)c(=O)oc12	x	x	x	n
O=C(COC(=O)c1ccc(Cl)nc1)NCCNC(=O)COC(=O)c1ccc(Cl)nc1	n	n	n	n
CN(C)c1ccc(CNC(=O)C2CCN(Cc3cc4ccccc4n3Cc3ccccc3)CC2)cc1	x	x	n	x
Cc1[nH]n2c(=O)cc(-c3ccc(Cl)cc3)nc2c1-c1ccccc1	x	x	n	x
SMILES	D3 antag	B2AR arrestin	DRD3 agonist	Giardia kill
COc1cc(NC(=O)Nc2c[nH]c(=O)[nH]c2=O)cc(OC)c1OC	x	x	n	x
COc1ccc(CNC(=O)Cn2c(=O)nc(-c3ccccc3)c3ccccc32)cc1OC	x	x	33	x
CCN(C(=O)CSc1nc(-c2ccc(C(C)C)cc2)no1)c1cccc(C)c1	x	x	n	x
COc1ccccc1NC(=S)NNC(=O)c1c(Cl)c(C)nn1C	n	n	n	n
CC1(C)CC(=O)c2cc(OCC(=O)NCCN3CCCc4ccccc43)ccc2O1	-67.5	n	n	n
CCCCSCCCNC(=O)c1ccc2c(c1)N(CC)C(=O)c1ccccc1S2=O (stereo unspecified)	n	n	n	n
CCc1c(C(=O)NNC(=S)NCCc2ccccc2)csc1C	-66	n	n	n
CN(C1=C(NC(=O)c2ccc(Cl)cc2)C(=O)c2ccccc2C1=O)c1ccccc1	-52	n	n	n
COCCCNC(=O)CSc1nc2c(sc(=S)n2-c2cc(Cl)ccc2OC)c(=O)[nH]1	n	n	n	n
CN1CCN(C(=O)CN(Cc2ccc(Cl)cc2)S(C)(=O)=O)CC1	n	n	n	n
CC1(C)CC(C(CCN(Cc2ccccc2)C(=O)c2ccco2)c2ccc(F)cc2)CCO1 (stereo unspecified)	n	n	47.8	n
O=c1cc(-c2ccccc2)c2cc3c(cc2[nH]1)OCCO3	n	n	n	n
CCCCCCCN(CC)CCCC(O)c1ccc(NS(C)(=O)=O)cc1 (stereo unspecified)	x	x	n	x
